From PubChem BioAssay
CYP2C9 act: increases human cytochrome P450 2C9 activity; P11712; recombinant CYP2C9, luciferin-H conversion, luminescence; hits give high values; factor 1 = untreated enzyme, 0 = blocked; activation factor at 5 µM; actives 1.4% (n = 96,000); AID 1024;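 active = activation factor of 2 or more for CYP2C9 at a 5 µM dose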
CYP2C9 inhib: blocks human cytochrome P450 2C9 | P11712 | CYP2C9 Supersomes, luciferin-H conversion, luminescence | inhibition, % at 5 µM | actives 20% (n = 96,000) | AID 777;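 active = blocking of liver enzyme CYP2C9 beyond about 50% at 5 µM, limit read from the data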
D1 allo mod: allosterically modulates the human D1 dopamine receptor; P21728; HEK293 D1, CRE-luciferase, dopamine EC30 potentiation; actives deviate in either direction; B-score at 10 µM; actives 5.9% (n = 58,000); AID 641;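 active = luminescence count or its row- and column-corrected plate score outside the 99.7% band of the plate's sample wells, on either side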
CYP2C19 act: increases human CYP2C19 enzyme activity | P33261 | recombinant CYP2C19, luciferin-H EGE luminescence; hits give high values; 0 = fully inhibited enzyme, 1 = untreated enzyme | activation factor at 5 µM | 96,000 tested, under 10 active | AID 1025;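 active = activation factor of at least 2 at 5 µM in the primary screen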
CYP2C19 inhib: human CYP2C19 inhibition; inhibition, % at 5 µM; CYP2C19 Supersomes, luciferin-H EGE luminescence, 30 min; actives 21% (n = 96,000); AID 778; P33261;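 active = CYP2C19 inhibition above a set limit at 5 µM in the primary screen, cut at about 50% in these data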
DAT uptake mod: human DAT dopamine uptake with cocaine, either direction. actives 1.3% (n = 110,000). B-score at 10 µM. AID 449768. LLC-PK1 hDAT cells, [14C]-dopamine uptake with cocaine IC80; actives deviate in either direction. Q01959;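 active = Z score or B-score, a plate-position-corrected score, falls beyond the plate's 99.7% confidence bounds, in either direction; inactive = both scores lie inside the 99.7% bounds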
Target sequence (Q01959 whole entry, looked up): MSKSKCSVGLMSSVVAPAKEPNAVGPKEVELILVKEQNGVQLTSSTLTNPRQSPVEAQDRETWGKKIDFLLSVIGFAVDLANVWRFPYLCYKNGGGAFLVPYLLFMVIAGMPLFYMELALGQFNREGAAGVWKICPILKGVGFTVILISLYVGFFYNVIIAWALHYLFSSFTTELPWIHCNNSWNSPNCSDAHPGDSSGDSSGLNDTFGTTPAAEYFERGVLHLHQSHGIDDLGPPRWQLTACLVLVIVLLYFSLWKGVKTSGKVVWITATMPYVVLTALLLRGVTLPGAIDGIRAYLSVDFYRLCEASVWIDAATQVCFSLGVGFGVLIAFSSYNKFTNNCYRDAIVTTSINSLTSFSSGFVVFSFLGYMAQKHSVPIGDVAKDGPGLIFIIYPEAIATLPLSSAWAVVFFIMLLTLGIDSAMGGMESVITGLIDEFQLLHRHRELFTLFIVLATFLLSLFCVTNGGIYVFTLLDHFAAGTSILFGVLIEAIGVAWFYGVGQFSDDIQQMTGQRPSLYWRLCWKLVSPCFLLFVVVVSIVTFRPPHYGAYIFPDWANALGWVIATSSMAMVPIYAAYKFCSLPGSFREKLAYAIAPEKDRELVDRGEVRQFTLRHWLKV
A number is an active result; . = inactive; / = no result given. An excerpt weighted towards active compounds, which were near 28% of everything screened.

SMILES	CYP2C9 act	CYP2C9 inhib	D1 allo mod	CYP2C19 act	CYP2C19 inhib	DAT uptake mod
Cc1cc(C)c(CSc2ncc(-c3ccc([N+](=O)[O-])cc3)[nH]2)c(C)c1	.	65.0	/	.	.	.
COc1cc(C2C3C(C)N(C)C(=O)N(C)C3N(C)C(=O)N2C)ccc1O (stereo not given)	.	.	.	.	87	.
Cc1cccc(NC(=O)CC2NC3CCCCC3NC2=O)c1 (stereo not given)	.	.	.	.	.	.
O=C(COC(=O)CCC(=O)c1cccs1)Nc1cccc(S(=O)(=O)N2CCOCC2)c1	.	.	/	.	64	.
O=C(COC(=O)Cc1cccs1)Nc1ccccc1	.	.	.	.	69	.
O=C(Nc1ccc(Br)cc1)c1ccco1	.	.	/	.	.	.
O=C(COC(=O)c1ccc2c(c1)OCO2)NCc1ccc(Cl)cc1	2	.	.	.	.	.
CC(C)NS(=O)(=O)c1ccc2c(c1)oc(=O)n2C	/	/	/	/	/	.
COC(=O)CSc1nc(-c2ccccc2)c2c(c1C#N)CCCC2	.	68.7	/	.	97.2	.
CSCCC(NS(=O)(=O)c1ccc(Cl)cc1)C(=O)OCC(=O)NC1CCCCC1 (stereo not given)	.	.	/	.	.	3.2
CC(Nc1nc(N2CCN(S(C)(=O)=O)CC2)nc2ccccc12)c1ccccc1 (stereo not given)	/	/	-3	/	/	.
COc1cc(C(=O)Nc2ccc(NC(=O)C(C)C)nc2)cc(OC)c1OC	.	.	.	.	.	.
CCOC(=O)C(NCc1ccccc1OC)(NC(=O)CC)C(F)(F)F (stereo not given)	.	.	/	.	.	.
COc1ccc(S(=O)(=O)NCCc2ccccc2)cc1	.	.	/	.	95	.
COc1ccccc1NC(=O)CN1CCN(c2ccccc2F)CC1	.	66	.	.	88	.
COc1ccc(S(=O)(=O)N(CCCN2CCOCC2)Cc2cccc(OC)c2OC)cc1	.	.	/	.	58.3	.
COC(=O)c1ccc(C(=O)OC)c(NC(=O)CSCc2ccccc2Br)c1	.	.	/	.	.	.
CC(OC(=O)CN(C)S(=O)(=O)c1ccc(Cl)cc1)C(=O)Nc1ncc(Cl)cc1Cl (stereo not given)	.	.	/	.	.	.
CCCn1c(SCC(=O)NC)nnc1C(C)C	.	.	.	.	.	.
COC(=O)c1ccc(C)c(NC(=O)Cn2cnc3ccccc3c2=O)c1	.	99	.	.	82	.
Cc1cc(Cl)c(S(=O)(=O)NCc2cccnc2)cc1OCC(=O)NC1CCCCC1	.	58	/	.	.	.
CCOC(=O)N1CCN(S(=O)(=O)c2cc(-c3nn4c(C)nnc4c4ccccc34)ccc2C)CC1	.	80.1	/	.	56.1	.
COC(=O)c1cc(C(=O)c2ccc(Cl)cc2Cl)cn1C	.	.	/	.	58	.
CCN1CCN(CC(=O)Nc2cccc(C)c2C)C(=O)C1=O	.	.	.	.	.	.
Cc1cccc(NC(=O)c2nc(-c3ccccc3)n(-c3ccccc3)n2)c1C	.	.	/	.	.	.
SMILES	CYP2C9 act	CYP2C9 inhib	D1 allo mod	CYP2C19 act	CYP2C19 inhib	DAT uptake mod
CC(C)[C@H](NC(=O)[C@H](CCCN=C(N)N)NC(=O)NC(Cc1ccccc1)C(=O)O)C(=O)NC(C=O)CCCN=C(N)N (stereo not given in full)	/	/	/	/	/	.
COC(=O)c1ccc(NC(=O)COc2ccc(S(=O)(=O)N3CCCCC3)cc2)cc1	.	64.2	/	.	.	.
Cn1c(SCC(=O)OCC(=O)c2ccccc2)nnc1-c1cccs1	.	.	.	.	.	.
CC(=O)NNc1cc(N2CCOCC2)nc(N2CCOCC2)n1	/	/	/	/	/	.
Cc1occc1-c1nnc(SCC(=O)N(C)CCC#N)n1N	.	.	/	.	.	.
CC(Oc1ccccc1F)C(=O)Nc1ccc2ccccc2c1 (stereo not given)	/	/	/	/	/	.
CC(=O)c1c(C(C)=O)c(C)n(Cc2ccc3c(c2)OCO3)c1C	.	55	.	.	75	.
CCC1CCCCN1C(=O)CSc1nnc(-c2cccc(Cl)c2)o1 (stereo not given)	2.3	.	.	.	97.5	.
Cc1ccc(CC(=O)Nc2cccc(C)n2)cc1	.	.	/	.	74	.
C=CCN1C(=O)CN=C1Nc1ccc(OC)cc1OC	.	.	.	.	.	.
COc1ccc(C(C)=O)cc1COC(=O)c1ccc(OCc2c(C)noc2C)cc1	.	75.9	.	.	88.4	.
O=C(CCNc1ccccc1)c1ccc2c(c1)OCO2	.	.	.	.	63	.
C#CCNC(=O)C1=C[C@H](C2CCCCC2)C[C@H](OCCCCO)O1	/	/	/	/	/	.
O=C(O)c1ccc2c(c1)ncn2C1CCCCCC1	/	/	.	/	/	.
O=S(=O)(Nc1cccnc1)c1ccc2c(c1)OCCO2	.	.	.	.	57.8	.
COc1ccc(C2=Nn3c(nnc3C3CCCCC3)SC2)cc1OC	.	72.3	/	.	64.0	.
CN1CCN(C(=O)c2ccc(-n3cccc3)cc2)CC1	.	.	/	.	.	.
COc1cc(NC(=S)NN2CCOCC2)cc(OC)c1	/	/	/	/	/	.
O=S(=O)(Nc1ccc(-c2nc3ccccc3o2)cc1)c1ccccc1	.	97	.	.	80	.
O=C(COC(=O)Cc1ccc(S(=O)(=O)N2CCOCC2)s1)NCCc1ccccc1	.	60.2	/	.	.	.
CCN(Cc1ccccc1)CC(O)COc1ccccc1 (stereo not given)	.	.	/	.	.	.
CN(c1ccc(C(=O)N2CCN(c3ccc(F)cc3)CC2)cc1)S(C)(=O)=O	.	.	.	.	.	.
CC(CN1CCCC1)OC(=O)COc1ccccc1 (stereo not given)	.	.	.	.	.	.
Cc1c(NC(=O)C2C3C=CC(C3)C2C(=O)O)c(=O)n(-c2ccccc2)n1C (stereo not given)	.	.	/	.	.	.
COC(=O)c1cc(-c2ccc(Br)cc2)n[nH]1	.	.	/	.	69.4	.
O=C(CSc1nnnn1-c1ccccc1)NCc1cccs1	.	.	/	.	83	.
CCc1ccc(N2C(=O)c3ccc4c5c(ccc(c35)C2=O)CC4)cc1	.	.	/	.	.	.
COC(=O)c1ccc(C)c(NS(=O)(=O)c2ccc(OC)cc2)c1	.	69.5	.	.	100.2	.
Cc1c(C(=O)N2CCN(c3ccccn3)CC2)oc2ccccc12	.	.	.	.	85	.
O=C(c1cc2sccc2n1Cc1ccccc1)N1CCN(c2nc3ccccc3s2)CC1	.	53	/	.	.	.
